Compound activity deposited in PubChem BioAssay by several laboratories.
In the library only some 2.8% were active in any assay of this set; here they are far more common.
HIF-2a inh: blocks HIF-2a reporter activity; 786-0 RCC cells HIF-2a reporter, luciferase luminescence, overnight; inhibition, % at 18.8 µM; actives 0.72% (n = 360,000);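 active = inhibition of the luminescence signal of 40% or more relative to plate controls, in a single-dose primary screen at 18.75 µM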
MITF TRPM1 inh: MITF TRPM1 promoter inhibition in SK-MEL-5 cells | actives 0.83% (n = 330,000) | inhibition, % at 12.5 µM | SK-MEL-5 TRPM1 promoter luciferase, 24 h;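 active = mean inhibition across replicates of 60% or more, whatever share of single replicates reaches that level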
Peg3 promoter: inhibitors of Peg3 promoter. HeLa PEG-Prom luciferase reporter, luminescence, overnight. inhibition, % at 20 µM. actives 1.7% (n = 360,000);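 active = inhibition of at least 50% at 20 µM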
LMP1 NFkB inh: inhibitors of Epstein-Barr LMP1-induced NF-kappaB reporter; LMP1-induced NF-kappaB luciferase reporter cells, luminescence; inhibition, % at 12.5 µM; actives 0.69% (n = 350,000); in the data active = inhibition above about 41%;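 note: 0% = neutral control wells and 100% = reference inhibitor control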
PAX8 reporter: lowers PAX8-driven luciferase in RMG-I cells. RMG-I TPO-luciferase reporter, SteadyGlo, 24 h. inhibition, % at 12.6 µM. actives 1.2% (n = 360,000). AID 652154;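 active = mean replicate inhibition at least 60% with every replicate also reaching 60%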;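 note: luciferase light reporting Pax8 driven TPO promoter activity; plate controls were median of neutral control wells for no effect and mitoxantrone controls for full effect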
Shn3 3UTR inh: Schnurri-3 reporter inhibition in Clone20 osteoblasts. Clone20 osteoblast Shn3 3'UTR firefly luciferase, 24 h. inhibition, % at 12.5 µM. actives 0.52% (n = 360,000). AID 588674;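 active = mean inhibition of at least 75% with every replicate also reaching 75%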;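 note: 0% = median of neutral control wells and 100% = pilot-screen positive control compound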
* = called active by the depositor; ? = inconclusive; . = no result shown.

SMILES	HIF-2a inh	MITF TRPM1 inh	Peg3 promoter	LMP1 NFkB inh	PAX8 reporter	Shn3 3UTR inh
Cc1cccc(S(=O)(=O)N2CC[C@@H]3[C@@H](CO)Nc4ccc(-c5ccccc5F)cc4[C@@H]32)c1	.	.	.	.	7	.
COC(=O)c1ccc(COc2ccccc2/C=C(\C#N)C(=O)Nc2ccc(C)cc2C)cc1	3	-19	-23	0	-10	-15
COc1ccc(CCN2C(=O)c3cccc4c(C(=O)N5CCCCC5)ccc(c34)C2=O)cc1OC	10	49	89*	10	12	48
COc1ccc(NC(=O)Nc2ccc3c(c2)C(=O)N([C@@H](C)CO)C[C@H](C)[C@@H](CN(C)C(=O)CCC(F)(F)F)OCCCC[C@@H](C)O3)cc1	.	.	.	.	12	.
CCC(C)NCC(=O)Nc1ccc(-c2nc3cc(NC(=O)CNC(C)CC)ccc3o2)cc1 (centres undefined)	-9	84*	108*	-44	.	9
CCOC(=O)N1C2C=CC(C2)N1C(=O)OCC	2	3	-1	8	-8	9
Cc1ccc(S(=O)(=O)N(C)C[C@H]2Oc3ccc(NC(=O)NC4CCCCC4)cc3C(=O)N([C@@H](C)CO)C[C@@H]2C)cc1	.	.	.	.	-12	.
N/C(=N\OC(=O)c1ccc2ccccc2c1)c1ccccc1Cl	-300	-76	81*	-67	-129	-89
COc1ccc2c3c(n(C)c2c1)[C@H](CO)N(C(=O)CC1CC1)CC31CCN(C(=O)NC(C)C)CC1	.	.	.	.	-6	.
CN1CCN(C(=O)C[C@@H]2C[C@H]3c4cc(NC(=O)C5CCC5)ccc4O[C@H]3[C@@H](CO)O2)CC1	.	.	.	.	7	.
C[C@H](CO)N1C[C@H](C)[C@@H](CN(C)Cc2ccncc2)OCCCC[C@H](C)Oc2ccc(NC(=O)Nc3ccc(C(F)(F)F)cc3)cc2C1=O	.	.	.	.	15	.
C[C@H]1CN([C@@H](C)CO)C(=O)c2cc(C#Cc3ccccc3F)cnc2O[C@H]1CN(C)S(C)(=O)=O	.	.	.	.	-6	.
O=C(C[C@H]1C=C[C@H](NC(=O)Nc2ccc3c(c2)OCO3)[C@@H](CO)O1)NCCCN1CCOCC1	.	.	.	.	4	.
COc1ccc(CC(N)c2csc(NC(=O)Nc3ccccc3Cc3ccccc3)n2)cc1 (centres undefined)	4	.	104*	.	24	48
Cc1ccc(S(=O)(=O)N(C)C[C@H]2OCCCC[C@@H](C)Oc3ccc(NS(=O)(=O)c4ccc(Cl)cc4)cc3C(=O)N([C@@H](C)CO)C[C@H]2C)cc1	.	.	.	.	73*	.
CN(C)S(=O)(=O)c1ccc(Cl)c(C(=O)NCC2CCCCC2)c1	-7	1	11	0	-11	-1
COc1ccc(NC(=O)Nc2ccc3c(c2)C(=O)N([C@@H](C)CO)C[C@H](C)[C@@H](CN(C)Cc2ccc(C(F)(F)F)cc2)OCCCC[C@@H](C)O3)cc1	.	.	.	.	69*	.
C=C1C(=O)O[C@@H]2[C@H]3O[C@]3(C)CC/C=C(\C)CC[C@@H]12	19	33	49	35	101*	-21
O=C(c1ccc(F)cc1)N1CC[C@@H]2[C@H]1c1cc(C3=CCCCC3)ccc1N[C@@H]2CO	.	.	.	.	1	.
O=C1C(Cl)=C(NCCN2CCOCC2)C(=O)c2ccccc21	-7	69*	-23	8	10	11
Cc1ccc(S(=O)(=O)Nc2cccc3c2O[C@@H](CN(C)S(=O)(=O)c2ccc(Cl)cc2)[C@@H](C)CN([C@@H](C)CO)C3=O)cc1	.	.	.	.	3	.
Cc1cccn2c(=O)c3cc(C(=O)NCCN4CCOCC4)c(=N)n(Cc4ccc(F)cc4)c3nc12	23	15	46	0	75*	-6
C[C@@H]1CN([C@H](C)CO)C(=O)c2cc(NC(=O)Nc3ccccc3)ccc2O[C@@H](C)CCCCO[C@H]1CN(C)S(=O)(=O)c1ccc(Cl)cc1	.	.	.	.	70*	.
CCN(CC)c1ccc(/C=N/NC(=O)c2nnn(-c3nonc3N)c2C(C)C)c(O)c1	1	68*	53*	64*	85*	92*
CCN(CC)S(=O)(=O)c1cc(NC(=O)CSc2nc3c(cc2C#N)C(=O)CC(C)(C)C3)ccc1C	8	25	54*	17	.	40
SMILES	HIF-2a inh	MITF TRPM1 inh	Peg3 promoter	LMP1 NFkB inh	PAX8 reporter	Shn3 3UTR inh
C[C@H](CO)N1C[C@H](C)[C@@H](CN(C)Cc2ccc(C(F)(F)F)cc2)OCCCC[C@H](C)Oc2ccc(NC(=O)Nc3ccc4c(c3)OCO4)cc2C1=O	.	.	.	.	60	.
C[C@H]1CCCCO[C@H](CN(C)C)[C@@H](C)CN([C@@H](C)CO)C(=O)c2cc(NC(=O)C3CCCCC3)ccc2O1	.	.	.	.	5	.
CCCCCCCCCn1ccc(=N)cc1	25	65*	32	29	?	59
Nc1cccc(-c2nc3cc(S(=O)(=O)c4ccc5oc(-c6cccc(N)c6)nc5c4)ccc3o2)c1	-5	55	73*	14	27	46
COc1ccc(S(=O)(=O)Nc2ccc3c(c2)CC(=O)N([C@@H](C)CO)C[C@H](C)[C@@H](CN(C)Cc2ccc(C(F)(F)F)cc2)O3)cc1	.	.	.	.	83*	.
COc1ccc(C(=O)NCCN2CCOCC2)cc1[N+](=O)[O-]	15	7	9	80*	-16	20
Cc1noc(C)c1NC(=O)N(C)C[C@H]1Oc2ccc(NC(=O)Cn3cnnn3)cc2CC(=O)N([C@@H](C)CO)C[C@H]1C	.	.	.	.	1	.
N#Cc1c(N)nc2c3c(sc(=N)c2c1N)NC(=O)CC3c1ccccc1 (centres undefined)	9	6	23	9	-15	-7
Cc1nc2ccc(NC(=O)c3ccc(S(=O)(=O)N(C)c4ccccc4)cc3)cc2s1	23	18	67*	7	15	34
Cc1cc(C)nc(NC(=O)CN2C(=O)c3ccccc3S2(=O)=O)n1	10	1	3	-3	5	-4
CC(C)(C)c1ccc(/C=N/Nc2cccc(C(=O)O)c2)cc1	9	61*	-43	72*	-21	22
N#C/C(=C/c1ccc(N2CCCCCC2)o1)c1ccc(Cl)cc1	45*	-19	97*	30	.	96*
C/C=C/c1ccc([C@@H]2[C@H](CO)N(C(=O)C3CC3)C23CN(S(=O)(=O)CC)C3)cc1	.	.	.	.	-35	.
CCC(CC)CC1CN2CCc3cc(OC)c(OC)cc3C2CC1(O)CC (centres undefined)	5	.	-7	3	1	85*
CCO[C@H]1OC(C(=O)NCc2ccccc2)=C[C@@H](c2csc3ccccc23)[C@@H]1CCCO	.	.	.	.	-3	.
COC1C=CC=C(C)C(=O)NC2=CC(=O)C(N)=C(CC(C)CC(OC)C(O)C(C)C=C(C)C1OC(N)=O)C2=O (centres undefined)	-45	65*	64*	72*	41	87*
C[C@@H]1CN([C@H](C)CO)C(=O)c2cc(N(C)C)ccc2O[C@@H]1CN(C)C(=O)Nc1cccc2ccccc12	.	.	.	.	27	.
